Test results: PubChem BioAssay
Active and inactive are the calls of the source. Unless noted, no rule for the calls is given here.

Experiments:
[1] = tested on: Wnt5a (protein binding on small-molecule microarray); test: small molecules binding Wnt5a protein – biophysical, small-molecule microarray, 635/667 nm fluorescence, primary screen (AID 1142); conditions: 635 nm fluorescence, higher = more signal;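 also: fluorescence read at 667 nm with signal to noise per printed feature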
[2] = ATP-based viability of Huh7 replicon cells – cell-based, CellTiter-Glo luminescence, basal, 48 h, cytotoxicity control for HCV replication inhibitor project, primary screen (AID 1143); conditions: higher = more signal, called active from +8 up or from −8 down;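 also: Huh7 hepatoma cells carrying a hepatitis C replication reporter with no stimulus; test concentration not given here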
[3] = Pseudomonas biofilm growth suppression – PAO1 strain, BacTiter-Glo luminescence, LB-PBS, primary screen (AID 1144); conditions: P. aeruginosa PAO1 biofilm, 12 h, higher = more signal
[4] = basal CRE-LacZ reporter activity in PC12 – cell-based, unstimulated, primary screen (AID 1145); conditions: no forskolin, luminescence, 4.5 h, higher = more signal, called active from +8 up or from −8 down
[5] = forskolin-driven CRE-LacZ activity in PC12 – cell-based, CRE-LacZ reporter, forskolin-stimulated, primary screen (AID 1146); conditions: luminescence, 4.5 h, higher = more signal, called active from +8 up or from −8 down;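 also: PC12 cells with 6xCRE LacZ reporter stimulated by forskolin 10 µM; beta-galactosidase reporter signal reflecting CREB driven transcription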
[6] = target: Streptavidin (Streptomyces avidinii) (UniProt P22629); test: compounds binding control protein streptavidin – biophysical, small-molecule microarray, 635/667 nm fluorescence, artefact control for SMM compound annotation, primary screen (AID 1147); conditions: higher = more signal;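 also: signal reflects streptavidin binding to arrayed compounds as a control protein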
[7] = probe aInhba binding on compound microarray – biochemical, small-molecule microarray, 635/667 nm fluorescence, primary screen (AID 1148); conditions: higher = more signal;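 also: score merges 667nm spot fluorescence with signal-to-noise for antibody binding to printed compounds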
Torsin-1A (Homo sapiens) [8] = target: Torsin-1A (Homo sapiens) (UniProt O14656); test: TOR1A wild-type binding on microarray – cell lysate, small-molecule microarray, lysate, 635/667 nm, primary screen (AID 1149); conditions: COS7 hTOR1A-WT lysate, 635 nm fluorescence, higher = more signal
Torsin-1A (Homo sapiens) [9] = target: Torsin-1A (Homo sapiens) (UniProt O14656); test: torsin A mutant lysate binding on microarrays – cell lysate, small-molecule microarray, COS7 lysate, 635/667 nm fluorescence, primary screen (AID 1150); conditions: COS7 hTOR1A mutant lysate, 635 nm fluorescence, higher = more signal;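 also: score pools 667 nm emission and signal to noise measuring lysate protein binding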
[10] = tested on: Sonic hedgehog protein (Shh); test: Sonic hedgehog microarray binding compounds – biochemical, small-molecule microarray, 635/667 nm fluorescence, primary screen (AID 1151); conditions: 635 nm fluorescence, higher = more signal;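 also: Shh protein binding to compounds spotted on small-molecule microarray slides; score combines spot fluorescence intensity with signal-to-noise across triplicate slides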
[11] = optical density shifts of acrAB sulA E. coli – strain DRC41, OD650, 48 h, E. coli filamentation inducer project, primary screen (AID 1152); conditions: higher = more signal, called active from +8 up or from −8 down;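 also: E. coli MC1000 strain DRC41 lacking acrAB efflux pump and sulA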
[12] = probe aLefty1 binding on compound microarray – biochemical, small-molecule microarray, 635/667 nm fluorescence, primary screen (AID 1153); conditions: higher = more signal;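 also: score merges spot fluorescence with signal-to-noise ratio from the scanned slide images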
[13] = plasmodial surface anion channel blockers, osmotic lysis – cell-based, P. falciparum Indochina, OD700, 1 h, primary screen (AID 1154); conditions: P. falciparum Indochina infected RBC osmotic lysis, higher = more signal, called active from +8 up or from −8 down
[14] = plasmodial surface anion channel blockers, osmotic lysis – cell-based, P. falciparum Indochina, OD700, 2 h, primary screen (AID 1155);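 also: lysis reports solute entry through the parasite surface anion channel PSAC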; conditions: P. falciparum Indochina infected erythrocytes, higher = more signal, called active from +8 up or from −8 down
[15] = changes in parasitized red cell lysis, either direction – P. falciparum Indochina, OD700, 3 h, PSAC antagonist project, primary screen (AID 1156); conditions: P. falciparum-infected erythrocytes, osmotic lysis, higher = more signal, called active from +8 up or from −8 down
[16] = plasmodial surface anion channel blockers, osmotic lysis – cell-based, P. falciparum Indochina, OD700, 18 h, primary screen (AID 1157); conditions: P. falciparum Indochina infected erythrocytes, osmotic lysis OD700, 18 h; higher = more signal, called active from +8 up or from −8 down
[17] = S6 kinase pathway phospho-S6 level changes – cell-based, A549, cytoblot, luminescence, serum-stimulated, primary screen (AID 1158); conditions: 5 h, higher = more signal;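 also: serum-stimulated A549 lung adenocarcinoma cells; signal is phosphorylated S6 detected by cytoblot immunostaining with HRP secondary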
[18] = target: NADPH oxidase 2 (Homo sapiens) (UniProt P04839); test: compounds shifting NOX2 Amplex Red fluorescence – cell-based, HEK293-NOX2, PMA-stimulated, NOX inhibitor project, primary screen (AID 1159); conditions: 45 min, higher = more signal, called active from +8 up or from −8 down; also: test concentration not given here
[19] = target: NADPH oxidase 4 (Homo sapiens) (UniProt Q9NPH5); test: compounds shifting NOX4 Amplex Red fluorescence – cell-based, HEK293-NOX4, tetracycline-induced, NOX inhibitor project, primary screen (AID 1160); conditions: HEK293-NOX4, Amplex Red H2O2 fluorescence, 45 min; higher = more signal, called active from +8 up or from −8 down
[20] = target: NADPH oxidase 5 (Homo sapiens) (UniProt Q96PH1); test: compounds shifting NOX5 Amplex Red fluorescence – cell-based, HEK293-NOX5, NOX inhibitor project, primary screen (AID 1161); conditions: HEK293-NOX5, ionomycin, 45 min, higher = more signal
NADPH oxidase 5 (Homo sapiens), sequence (Q96PH1 whole entry, looked up): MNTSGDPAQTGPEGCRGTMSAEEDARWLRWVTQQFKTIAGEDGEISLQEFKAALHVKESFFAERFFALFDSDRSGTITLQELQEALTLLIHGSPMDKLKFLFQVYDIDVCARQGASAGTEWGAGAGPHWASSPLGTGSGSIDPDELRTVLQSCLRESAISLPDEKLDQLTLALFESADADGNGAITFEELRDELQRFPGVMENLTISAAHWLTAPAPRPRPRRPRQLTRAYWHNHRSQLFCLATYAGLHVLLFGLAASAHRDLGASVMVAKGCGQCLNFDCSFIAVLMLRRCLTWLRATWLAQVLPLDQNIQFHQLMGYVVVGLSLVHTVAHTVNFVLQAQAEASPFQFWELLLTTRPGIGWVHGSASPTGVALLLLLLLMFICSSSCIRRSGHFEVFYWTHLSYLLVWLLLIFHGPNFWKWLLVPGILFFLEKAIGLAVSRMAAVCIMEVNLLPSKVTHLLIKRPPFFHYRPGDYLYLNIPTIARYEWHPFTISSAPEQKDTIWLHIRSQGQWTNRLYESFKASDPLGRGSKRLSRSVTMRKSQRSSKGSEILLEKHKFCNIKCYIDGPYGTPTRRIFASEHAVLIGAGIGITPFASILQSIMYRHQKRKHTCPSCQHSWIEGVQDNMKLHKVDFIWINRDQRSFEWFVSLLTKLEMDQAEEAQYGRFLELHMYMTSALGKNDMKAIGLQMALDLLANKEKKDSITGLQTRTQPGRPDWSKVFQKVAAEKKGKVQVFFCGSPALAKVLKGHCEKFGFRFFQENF

NADPH oxidase 4 (Homo sapiens), sequence (Q9NPH5 whole entry, looked up): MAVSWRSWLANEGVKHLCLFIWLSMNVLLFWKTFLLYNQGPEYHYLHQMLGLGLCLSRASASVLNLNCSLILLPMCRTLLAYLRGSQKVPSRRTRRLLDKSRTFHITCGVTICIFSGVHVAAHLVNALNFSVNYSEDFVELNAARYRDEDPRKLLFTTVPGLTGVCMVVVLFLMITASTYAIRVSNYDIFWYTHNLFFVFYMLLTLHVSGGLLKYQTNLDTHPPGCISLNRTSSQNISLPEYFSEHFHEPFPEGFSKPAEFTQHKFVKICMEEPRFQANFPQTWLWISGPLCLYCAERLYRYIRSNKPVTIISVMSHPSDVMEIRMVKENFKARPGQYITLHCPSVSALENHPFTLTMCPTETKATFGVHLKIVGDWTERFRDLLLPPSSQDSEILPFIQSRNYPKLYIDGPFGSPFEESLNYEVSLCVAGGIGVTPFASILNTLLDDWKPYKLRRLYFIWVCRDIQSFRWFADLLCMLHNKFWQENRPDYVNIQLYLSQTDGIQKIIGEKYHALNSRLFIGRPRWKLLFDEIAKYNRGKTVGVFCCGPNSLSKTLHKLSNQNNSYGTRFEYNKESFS
Streptavidin (Streptomyces avidinii), sequence (P22629 whole entry, looked up): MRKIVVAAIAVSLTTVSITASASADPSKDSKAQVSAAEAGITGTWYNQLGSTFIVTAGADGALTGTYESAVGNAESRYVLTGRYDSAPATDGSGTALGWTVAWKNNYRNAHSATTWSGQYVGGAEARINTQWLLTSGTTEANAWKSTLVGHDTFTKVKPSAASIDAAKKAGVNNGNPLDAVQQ
Torsin-1A (Homo sapiens), sequence (O14656 whole entry, looked up): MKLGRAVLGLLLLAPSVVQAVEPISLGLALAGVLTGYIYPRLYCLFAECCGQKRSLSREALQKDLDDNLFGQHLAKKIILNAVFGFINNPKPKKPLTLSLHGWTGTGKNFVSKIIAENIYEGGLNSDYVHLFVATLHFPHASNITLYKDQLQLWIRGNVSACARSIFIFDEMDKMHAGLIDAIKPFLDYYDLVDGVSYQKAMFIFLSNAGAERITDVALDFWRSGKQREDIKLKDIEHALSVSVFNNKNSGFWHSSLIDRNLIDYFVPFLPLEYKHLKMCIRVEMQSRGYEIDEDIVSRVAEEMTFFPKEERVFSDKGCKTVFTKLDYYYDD
NADPH oxidase 2 (Homo sapiens), sequence (P04839 whole entry, looked up): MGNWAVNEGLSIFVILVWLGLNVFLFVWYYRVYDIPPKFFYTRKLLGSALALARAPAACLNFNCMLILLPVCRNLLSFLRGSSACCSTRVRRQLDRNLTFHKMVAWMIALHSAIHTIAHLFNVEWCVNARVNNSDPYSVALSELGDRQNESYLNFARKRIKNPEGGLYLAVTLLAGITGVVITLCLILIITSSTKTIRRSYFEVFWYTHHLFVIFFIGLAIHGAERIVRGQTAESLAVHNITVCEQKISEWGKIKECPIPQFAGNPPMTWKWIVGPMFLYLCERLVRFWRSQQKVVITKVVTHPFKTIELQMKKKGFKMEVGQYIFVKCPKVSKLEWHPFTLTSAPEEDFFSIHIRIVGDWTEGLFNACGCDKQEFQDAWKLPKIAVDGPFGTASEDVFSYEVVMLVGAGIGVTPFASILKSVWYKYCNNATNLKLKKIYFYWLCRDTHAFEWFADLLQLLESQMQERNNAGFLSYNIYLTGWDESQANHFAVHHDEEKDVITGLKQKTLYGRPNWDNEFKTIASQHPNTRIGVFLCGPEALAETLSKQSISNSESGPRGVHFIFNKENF

Row | Compound | composite z-score [1] | z-score [2] | z-score [3] | z-score [4] | z-score [5] | composite z-score [6] | composite z-score [7] | composite z-score (Torsin-1A (Homo sapiens) [8]) | composite z-score (Torsin-1A (Homo sapiens) [9]) | composite z-score [10] | z-score [11] | composite z-score [12] | z-score [13] | z-score [14] | z-score [15] | z-score [16] | z-score [17] | z-score [18] | z-score [19] | z-score [20]
1 | CCOC(=O)C1=CC[C@@H](c2ccccc2C(F)(F)F)N(S(=O)(=O)c2ccc(C)cc2)C1 | 0.658 | -5.24 (inactive) | -0.0874 (inactive) | 0.238 (inactive) | -0.596 (inactive) | 0.867 | 0.693 | -0.117 | 2.07 | 0.0555 | -0.007 (inactive) | 0.743 | 0.565 (inactive) | -0.555 (inactive) | -0.892 (inactive) | -1.92 (inactive) | 0.39 | 0.17 (inactive) | -0.742 (inactive) | -0.836
2 | C=C(COC)/C(=C/C[C@@H](OC(=O)c1ccncc1)c1ccc(CO)o1)c1cnc2ccccc2c1 | 0.911 | 0.173 (inactive) | -0.854 (inactive) | -0.611 (inactive) | -0.0377 (inactive) | 1.07 | -0.0136 | 1.86 | 0.962 | 2.46 | 0.149 (inactive) | 0.471 | 4.66 (inactive) | 1.24 (inactive) | 1 (inactive) | 0.234 (inactive) | -0.188 | -0.627 (inactive) | -1.24 (inactive) | -1.54
3 | Cc1ccc(S[C@]2(C(=O)NC(C)C)CC(=O)N(Cc3ccccc3C(F)(F)F)[C@@H]2c2ccc(CO)cc2I)cc1 | -0.38 | -4.73 (inactive) | -0.9 (inactive) | -0.141 (inactive) | 1.12 (inactive) | -0.281 | -0.239 | -0.93 | -1.17 | -0.181 | 0.346 (inactive) | 0.135 | 11.2 (active) | 0.141 (inactive) | 1.03 (inactive) | -0.945 (inactive) | 2.05 | 0.95 (inactive) | -3.44 (inactive) | -1.78
4 | CCCCC(=C=CC[C@@H](O)c1ccc(OCCO)cc1)C[C@@H](O)COCc1ccccc1 | 0.511 | -2.32 (inactive) | -0.656 (inactive) | 12.1 (active) | -1.48 (inactive) | -0.476 | -0.203 | 0.611 | 0.699 | 1.38 | 1.98 (inactive) | 0.596 | 16.5 (active) | 1.73 (inactive) | -0.0577 (inactive) | -0.237 (inactive) | 1.95 | -2.67 (inactive) | -0.61 (inactive) | -2.45
5 | O=C1C[C@]2(c3ccc([N+](=O)[O-])cc3)C(=O)N(Cc3ccccc3)c3cc(CO)ccc3[C@H]2N1CC12CC3CC(CC(C3)C1)C2 | -0.186 | 0.349 (inactive) | 0.435 (inactive) | -0.491 (inactive) | 0.245 (inactive) | -1.04 | -0.325 | -0.659 | 0.263 | -0.419 | -0.06 (inactive) | -0.678 | 0.556 (inactive) | 0.37 (inactive) | -0.401 (inactive) | 0.23 (inactive) | -0.218 | 0.135 (inactive) | 0.256 (inactive) | 0.664
6 | Cc1ccc(S[C@]2(C(=O)NC3CC3)CC(=O)N(Cc3ccccc3Cl)[C@@H]2c2ccc(CO)cc2I)cc1 | 1.3 | -1.5 (inactive) | -0.637 (inactive) | 0.145 (inactive) | 1.13 (inactive) | 0.163 | 0.0471 | 0.765 | 1.01 | 1.67 | 0.386 (inactive) | 0.191 | 6.9 (inactive) | 0.789 (inactive) | 0.796 (inactive) | 0.0589 (inactive) | -0.331 | 1.53 (inactive) | -1.86 (inactive) | 1.12
7 | C[C@@H]1ON(c2ccc(C(=O)OC(C)(C)C)cc2)[C@H](c2ccc(Br)cc2)[C@H]1C(=O)N1C(=O)OC[C@H]1Cc1ccccc1 | 0.232 | -1.09 (inactive) | 1 (inactive) | 2.04 (inactive) | 0.289 (inactive) | 1.03 | 0.0301 | 0.673 | 0.644 | 0.991 | 0.351 (inactive) | -0.0241 | 0.393 (inactive) | 0.358 (inactive) | -0.65 (inactive) | 0.428 (inactive) | 0.479 | -0.495 (inactive) | 0.0298 (inactive) | 0.191
8 | CON(C)C(=O)C=C1C[C@@H](c2cccc(Cl)c2)O[C@@H](c2cccc(Cl)c2)O1 | -0.124 | -3.94 (inactive) | 0.875 (inactive) | 0.481 (inactive) | -1.07 (inactive) | 2.55 | -0.183 | 0.643 | 0.124 | 0.774 | -0.511 (inactive) | -0.0035 | 9.13 (active) | 2.17 (inactive) | -1.24 (inactive) | 1.47 (inactive) | 0.178 | -0.0563 (inactive) | -0.986 (inactive) | 0.0304
